Measured values from the supplement of paper PMC10849652.
About 7,900 targets were measured; listed, in parts, are those with a hit and a random draw of the rest. About 0.6% of all pairs of compound and target were hits.

How the values were obtained:
Assay in all cases: log2 fold change, soluble protein after heating vs DMSO (PISA); higher = thermal stabilisation; K562 cells, 10 uM, 30 min; active = over 0.2 and 3.5 SD of the protein, either way, in both replicates (recomputed)
[1] = compound: Cc1ccc(NC(=O)c2ccc(CN3CC[C@H](N(C)C)C3)c(C(F)(F)F)c2)cc1Nc1nccc(-c2cncnc2)n1 [bafetinib]
In short: (§1)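 Soluble protein was quantified by TMTpro 16plex LC-MS/MS after channel sums were equalised. It was obtained as the supernatant after 21,000xg for 90 min from pooled aliquots of K562 cells (2×10^6 cells/mL, 10 μM compound, 30 min) heated for 3 min across 48°C-58°C and extracted in PBS with 0.5% NP-40 at 4°C. Thermal stability values are relative to control samples and come from duplicates. They are given as log2 fold changes.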

[2] = compound: Cc1cccc(CC(=O)N2CCc3c2ccc(-c2cn(C)c4ncnc(N)c24)c3F)n1
In short: as §1

[3] = compound: Cc1cn(-c2cc(NC(=O)c3ccc(C)c(Nc4nccc(-c5cccnc5)n4)c3)cc(C(F)(F)F)c2)cn1 [nilotinib]
In short: as §1

[4] = compound: Cc1nc(Nc2n[nH]c3c2CN(C(=O)N[C@H](CN(C)C)c2ccccc2)C3(C)C)c2sccc2n1
In short: as §1

[5] = compound: Cc1nc(Nc2ncc(C(=O)Nc3c(C)cccc3Cl)s2)cc(N2CCN(CCO)CC2)n1 [dasatinib]
In short: as §1

[6] = compound: Cc1ncc(-c2ccnc(Nc3ccc(S(C)(=O)=O)cc3)n2)n1C(C)C
In short: as §1

[7] = compound: Cn1cc(-c2ccc3c(c2)CCN3C(=O)Cc2cccc(C(F)(F)F)c2)c2c(N)ncnc21
In short: as §1

[8] = compound: Cn1cc(-c2ccc3nnc(C(F)(F)c4ccc5ncccc5c4)n3n2)cn1
In short: as §1

[9] = compound: Cn1cncc1[C@@](N)(c1ccc(Cl)cc1)c1ccc2c(c1)c(-c1cccc(Cl)c1)cc(=O)n2C [tipifarnib]
In short: as §1

[10] = compound: FC(F)(F)c1ccc(/C=C/c2nc(COc3ccc(CCCCn4ccnn4)cc3)co2)cc1 [mubritinib]
In short: as §1

Measured: log2 fold change

KNTC1 (UniProt P50748)
inactive: [1] -0.013 | [2] 0.043 | [3] -0.064 | [4] -0.026 | [5] -0.047 | [6] 0.042 | [7] -0.073 | [8] 0 | [9] -0.108 | [10] 0.004

IPP (UniProt Q9Y573)
inactive: [1] -0.225

LRPPRC (UniProt P42704)
inactive: [1] -0.053 | [2] 0.117 | [3] -0.14 | [4] -0.721 | [5] -0.732 | [6] 0.016 | [7] 0.236 | [8] 0.24 | [9] -0.656 | [10] -0.161

LUC7L2 (UniProt Q9Y383)
UniProt Q9Y383, sequence (Q9Y383 whole entry, looked up): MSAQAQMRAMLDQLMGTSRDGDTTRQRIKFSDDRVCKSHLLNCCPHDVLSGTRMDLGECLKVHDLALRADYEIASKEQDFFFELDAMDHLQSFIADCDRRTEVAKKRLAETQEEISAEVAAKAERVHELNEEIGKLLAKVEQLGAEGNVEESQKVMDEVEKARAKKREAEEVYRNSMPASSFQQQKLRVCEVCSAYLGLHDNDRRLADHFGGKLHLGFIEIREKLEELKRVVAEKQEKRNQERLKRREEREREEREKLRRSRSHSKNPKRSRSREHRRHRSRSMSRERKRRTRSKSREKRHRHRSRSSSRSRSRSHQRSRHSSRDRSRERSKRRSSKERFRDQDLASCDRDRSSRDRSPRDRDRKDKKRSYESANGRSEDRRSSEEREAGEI
inactive: [1] 0.035 | [2] 0.002 | [3] 0.059 | [5] -0.01 | [6] -0.007 | [7] -0.033 | [8] -0.059 | [9] 0.049 | [10] -0.07
active: [4] -2.75

LUZP1 (UniProt Q86V48)
UniProt Q86V48, sequence (Q86V48 whole entry, looked up): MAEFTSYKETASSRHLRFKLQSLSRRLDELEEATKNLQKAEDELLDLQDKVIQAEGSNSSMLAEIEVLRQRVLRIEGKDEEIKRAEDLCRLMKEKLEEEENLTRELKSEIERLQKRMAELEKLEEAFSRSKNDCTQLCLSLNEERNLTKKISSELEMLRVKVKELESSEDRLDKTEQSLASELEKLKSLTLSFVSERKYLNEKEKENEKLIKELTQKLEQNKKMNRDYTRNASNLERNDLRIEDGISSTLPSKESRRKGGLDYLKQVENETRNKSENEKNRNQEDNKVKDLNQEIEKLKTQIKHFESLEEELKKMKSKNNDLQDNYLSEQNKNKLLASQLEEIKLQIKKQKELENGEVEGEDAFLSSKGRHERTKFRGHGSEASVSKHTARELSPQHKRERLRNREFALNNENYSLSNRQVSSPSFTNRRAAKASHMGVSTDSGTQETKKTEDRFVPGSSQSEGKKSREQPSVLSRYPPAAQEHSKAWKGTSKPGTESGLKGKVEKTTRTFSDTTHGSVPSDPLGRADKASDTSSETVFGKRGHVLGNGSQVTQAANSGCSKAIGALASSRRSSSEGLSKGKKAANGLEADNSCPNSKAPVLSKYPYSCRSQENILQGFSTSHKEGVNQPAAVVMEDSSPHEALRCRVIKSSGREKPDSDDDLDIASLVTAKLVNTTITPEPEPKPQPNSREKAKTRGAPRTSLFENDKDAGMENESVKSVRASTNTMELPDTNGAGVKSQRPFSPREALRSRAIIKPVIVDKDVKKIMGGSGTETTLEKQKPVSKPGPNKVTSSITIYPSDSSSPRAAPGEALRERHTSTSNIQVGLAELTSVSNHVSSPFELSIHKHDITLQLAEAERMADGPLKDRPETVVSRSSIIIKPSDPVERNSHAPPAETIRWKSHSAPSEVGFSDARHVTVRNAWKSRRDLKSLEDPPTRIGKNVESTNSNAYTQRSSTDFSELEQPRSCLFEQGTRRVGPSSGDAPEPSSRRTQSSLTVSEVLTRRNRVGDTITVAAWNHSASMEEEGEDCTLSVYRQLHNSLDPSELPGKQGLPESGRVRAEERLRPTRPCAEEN
inactive: [1] -0.075 | [2] -0.028 | [3] -0.086 | [4] -0.35 | [5] 0.106 | [6] 0.21 | [7] -0.129 | [8] -0.104 | [9] 0.186 | [10] -0.055

ILKAP (UniProt Q9H0C8)
UniProt Q9H0C8, sequence (Q9H0C8 whole entry, looked up): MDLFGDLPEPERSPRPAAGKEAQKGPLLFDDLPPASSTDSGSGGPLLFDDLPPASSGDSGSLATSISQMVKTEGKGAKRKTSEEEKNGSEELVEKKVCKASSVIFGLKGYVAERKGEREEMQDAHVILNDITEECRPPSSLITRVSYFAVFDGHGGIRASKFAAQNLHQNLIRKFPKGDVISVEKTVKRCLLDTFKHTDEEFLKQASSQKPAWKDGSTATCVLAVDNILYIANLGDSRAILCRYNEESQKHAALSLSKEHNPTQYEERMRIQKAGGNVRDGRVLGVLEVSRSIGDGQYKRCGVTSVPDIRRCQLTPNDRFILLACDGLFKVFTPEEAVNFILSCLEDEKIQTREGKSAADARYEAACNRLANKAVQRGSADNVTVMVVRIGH
inactive: [1] 0.028 | [2] 0.079 | [3] 0.052 | [4] -0.117 | [5] -0.208 | [6] 0.02 | [7] 0.036 | [8] 0.045 | [9] -0.093 | [10] 0.137

KIF3A (UniProt Q9Y496)
UniProt Q9Y496, sequence (Q9Y496 whole entry, looked up): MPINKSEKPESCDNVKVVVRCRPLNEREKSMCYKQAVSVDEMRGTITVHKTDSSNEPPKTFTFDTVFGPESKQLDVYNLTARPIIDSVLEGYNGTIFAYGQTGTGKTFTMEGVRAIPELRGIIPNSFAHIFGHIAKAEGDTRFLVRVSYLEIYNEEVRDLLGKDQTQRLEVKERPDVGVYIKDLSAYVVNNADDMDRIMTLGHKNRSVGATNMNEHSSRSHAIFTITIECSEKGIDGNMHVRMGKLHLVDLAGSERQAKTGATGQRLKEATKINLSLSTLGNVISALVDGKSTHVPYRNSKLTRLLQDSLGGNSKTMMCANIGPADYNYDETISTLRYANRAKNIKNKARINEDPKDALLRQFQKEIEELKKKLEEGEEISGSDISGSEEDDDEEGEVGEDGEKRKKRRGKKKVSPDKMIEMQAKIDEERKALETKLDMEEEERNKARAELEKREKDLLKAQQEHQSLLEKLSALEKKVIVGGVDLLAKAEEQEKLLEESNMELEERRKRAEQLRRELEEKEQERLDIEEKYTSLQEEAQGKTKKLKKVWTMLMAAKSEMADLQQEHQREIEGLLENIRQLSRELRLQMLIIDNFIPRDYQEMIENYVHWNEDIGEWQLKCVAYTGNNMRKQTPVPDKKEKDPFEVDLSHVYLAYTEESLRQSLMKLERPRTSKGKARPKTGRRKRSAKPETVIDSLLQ
inactive: [1] 0.022 | [2] -0.047 | [3] -0.128 | [4] 0.054 | [5] -0.068 | [6] 0.093 | [7] 0.025 | [8] -0.043 | [9] -0.031 | [10] 0.018

MAD2L1 (UniProt Q13257)
UniProt Q13257, sequence (Q13257 whole entry, looked up): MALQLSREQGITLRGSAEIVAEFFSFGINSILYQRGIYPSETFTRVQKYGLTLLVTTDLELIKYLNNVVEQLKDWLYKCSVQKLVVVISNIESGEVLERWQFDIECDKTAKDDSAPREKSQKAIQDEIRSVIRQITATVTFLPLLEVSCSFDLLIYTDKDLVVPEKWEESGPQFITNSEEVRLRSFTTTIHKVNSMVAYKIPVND
inactive: [1] -0.054 | [2] 0.018 | [3] -0.082 | [4] -0.042 | [5] -0.06 | [6] -0.012 | [7] -0.001 | [8] 0.009 | [9] -0.055 | [10] 0.042

MICOS13 (UniProt Q5XKP0)
UniProt Q5XKP0, sequence (Q5XKP0 whole entry, looked up): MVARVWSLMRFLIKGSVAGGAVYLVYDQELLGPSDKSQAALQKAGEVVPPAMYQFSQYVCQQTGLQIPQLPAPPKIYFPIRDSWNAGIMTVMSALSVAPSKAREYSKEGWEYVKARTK
inactive: [1] -0.114 | [2] 0.014 | [3] -0.054 | [4] 0.025 | [5] -0.085 | [6] 0.001 | [7] 0.046 | [8] 0.056 | [9] -0.111 | [10] 0.117

MAPRE3 (UniProt Q9UPY8)
UniProt Q9UPY8, sequence (Q9UPY8 whole entry, looked up): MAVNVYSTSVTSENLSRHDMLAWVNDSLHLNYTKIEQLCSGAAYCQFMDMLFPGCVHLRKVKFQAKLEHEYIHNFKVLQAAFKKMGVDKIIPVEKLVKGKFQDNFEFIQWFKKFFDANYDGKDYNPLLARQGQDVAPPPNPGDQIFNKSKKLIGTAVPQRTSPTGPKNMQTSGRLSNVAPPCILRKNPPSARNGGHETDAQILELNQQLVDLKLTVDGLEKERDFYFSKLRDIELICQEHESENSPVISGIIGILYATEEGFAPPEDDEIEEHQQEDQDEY
inactive: [1] -0.037 | [2] 0.038 | [3] -0.012 | [4] -0.038 | [5] -0.042 | [6] 0.021 | [7] -0.041 | [8] 0.061 | [9] -0.037 | [10] 0.027

MCCC2 (UniProt Q9HCC0)
UniProt Q9HCC0, sequence (Q9HCC0 whole entry, looked up): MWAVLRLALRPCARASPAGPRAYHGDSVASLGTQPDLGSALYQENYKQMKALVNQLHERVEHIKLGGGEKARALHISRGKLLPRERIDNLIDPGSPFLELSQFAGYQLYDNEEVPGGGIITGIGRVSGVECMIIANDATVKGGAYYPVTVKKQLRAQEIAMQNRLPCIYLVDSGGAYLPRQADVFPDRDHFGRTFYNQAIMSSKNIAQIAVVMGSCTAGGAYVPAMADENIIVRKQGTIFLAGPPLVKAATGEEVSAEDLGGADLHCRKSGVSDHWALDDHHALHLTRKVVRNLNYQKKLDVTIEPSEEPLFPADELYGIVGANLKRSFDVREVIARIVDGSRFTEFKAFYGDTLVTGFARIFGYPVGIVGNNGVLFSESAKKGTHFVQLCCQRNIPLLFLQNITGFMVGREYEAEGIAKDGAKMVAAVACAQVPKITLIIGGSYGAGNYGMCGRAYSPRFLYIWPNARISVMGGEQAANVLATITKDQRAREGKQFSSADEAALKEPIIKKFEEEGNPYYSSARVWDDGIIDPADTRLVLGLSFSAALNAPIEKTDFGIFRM
inactive: [1] -0.047 | [2] -0.062 | [3] 0.035 | [4] -0.012 | [5] 0.058 | [6] -0.047 | [7] 0.04 | [8] 0.028 | [9] -0.005 | [10] -0.015

MAP2K7 isoform 4 (UniProt O14733)
inactive: [1] -0.086 | [2] 0 | [3] -0.035 | [4] 0.025 | [5] -0.075 | [6] -0.039 | [7] -0.006 | [8] 0.02 | [9] 0.027 | [10] -0.018

MAPK12 (UniProt P53778)
UniProt P53778, sequence (P53778 whole entry, looked up): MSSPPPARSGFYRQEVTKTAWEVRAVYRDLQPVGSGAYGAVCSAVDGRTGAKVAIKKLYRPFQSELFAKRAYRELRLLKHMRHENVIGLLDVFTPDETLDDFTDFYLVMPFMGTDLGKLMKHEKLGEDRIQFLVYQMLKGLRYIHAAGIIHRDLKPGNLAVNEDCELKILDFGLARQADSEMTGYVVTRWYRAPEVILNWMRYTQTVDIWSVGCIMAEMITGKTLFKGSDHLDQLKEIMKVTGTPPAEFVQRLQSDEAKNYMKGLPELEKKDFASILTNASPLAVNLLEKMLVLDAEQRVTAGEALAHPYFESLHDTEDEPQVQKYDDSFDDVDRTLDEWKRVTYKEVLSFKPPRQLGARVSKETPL
inactive: [1] -0.037 | [2] 0.008 | [3] -0.054 | [4] -0.254 | [5] -0.079 | [6] -0.035 | [8] -0.077 | [9] -0.007 | [10] 0.061
active: [7] 0.34

ILVBL (UniProt A1L0T0)
UniProt A1L0T0, sequence (A1L0T0 whole entry, looked up): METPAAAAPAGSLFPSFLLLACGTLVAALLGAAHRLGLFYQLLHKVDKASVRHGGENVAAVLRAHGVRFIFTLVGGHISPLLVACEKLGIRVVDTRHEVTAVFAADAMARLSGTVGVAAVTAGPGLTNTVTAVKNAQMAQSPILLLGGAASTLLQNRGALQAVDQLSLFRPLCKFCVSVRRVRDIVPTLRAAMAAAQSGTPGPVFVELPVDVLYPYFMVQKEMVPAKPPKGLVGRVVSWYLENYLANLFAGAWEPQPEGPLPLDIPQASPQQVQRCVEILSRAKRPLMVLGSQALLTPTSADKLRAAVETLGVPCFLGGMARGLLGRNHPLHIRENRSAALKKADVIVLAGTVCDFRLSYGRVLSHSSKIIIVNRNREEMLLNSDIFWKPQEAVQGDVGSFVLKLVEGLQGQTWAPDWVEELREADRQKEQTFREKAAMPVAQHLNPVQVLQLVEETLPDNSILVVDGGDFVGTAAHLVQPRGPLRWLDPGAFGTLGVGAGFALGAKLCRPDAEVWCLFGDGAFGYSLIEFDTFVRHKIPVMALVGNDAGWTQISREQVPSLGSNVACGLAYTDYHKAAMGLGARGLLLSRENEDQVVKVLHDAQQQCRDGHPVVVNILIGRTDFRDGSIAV
inactive: [1] 0.065 | [2] -0.049 | [3] 0.074 | [4] 0.011 | [5] -0.09 | [6] -0.025 | [7] 0.247 | [8] -0.005 | [9] -0.047 | [10] 0.041

LDLR (UniProt P01130)
inactive: [1] 0.005 | [2] -0.029 | [3] 0.041 | [4] -0.027 | [5] 0.056 | [6] -0.064 | [7] 0.013 | [8] 0.029 | [9] 0.097 | [10] -0.082
